The values below come from PubChem BioAssay (NCI).

Values joined by “and” are separate entries in the source; they are usually repeats but may differ in a detail not shown here. Equal values may be shown once. About 79,000 compounds went through this panel and 15% of them were active in at least one assay; those are over-represented in the sample as a whole. A structure can be active in one record and inactive in another. Active and inactive are the calls of the source. No stated cut-off is given here; in the data, active means growth inhibition above about 70%; inactive means the rest.

This experiment in a line: NCI Yeast Anticancer Drug Screen. Data for the cln2 rad14 strain (AID 165).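 Further: 0% = growth equal to vehicle treated cultures.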 As to conditions: S. cerevisiae cln2 rad14 strain, stronger effect = higher value. Here is the method:
Growth inhibition of yeast strains with defined genetic alterations is measured as a screen for potential anti-cancer activity. Selected strains with alterations in DNA damage repair or cell cycle control were exposed to compounds and growth inhibition was measured relative to vehicle treated controls. The strain used in this assay is cln2 rad14

Where [1] appears, read: at 5.0 µM (retest, dose inferred, filed as 0.5).
Where [2] appears, read: at 50.0 µM (retest, dose inferred, filed as 5.0).

Regarding `CN(Cc1cccc2ccccc12)Cc1cccc2ccccc12`, the growth inhibition is -17% (inactive) under setting [1], 10% (inactive) under setting [2] and 33.2% (inactive) (at 50.0 µM).

In the case of `CCCCCCCCCCCCOC1C(COCCN2CCCC2)OC2OC(C)(C)OC21` (configuration not stated), the growth inhibition was 42% (inactive) under setting [1], 97% (active) under setting [2] and 90.3% (active) (at 50.0 µM).

As to `COc1ccc2c(Cc3c4ccccc4cc4ccccc34)cncc2c1O`, the growth inhibition was -2% (inactive) under setting [1], 96% (active) under setting [2] and 80.2% (active) (at 50.0 µM).

As for `Nc1ccccc1SSc1ccccc1N`, the growth inhibition runs as follows: under setting [1], 17% (inactive) and 4% (inactive) and 13% (inactive); under setting [2], 99% (active) and 5% (inactive); (at 50.0 µM) 99.2% (active) and 98.8% (active).

For the molecule `CC(C)(C(=O)NN)c1ccccc1`, the growth inhibition reads like this: under setting [1], 20% (inactive); under setting [2], 88% (active); (at 50.0 µM) 55.5% (inactive).

For the molecule `CCCCCCCCCC/C=C\CC(=O)O`, the growth inhibition was 7% (inactive) under setting [1], 14% (inactive) under setting [2] and 9.65% (inactive) (at 50.0 µM).

On to `O=C(Nc1ccn(C2CC(O)C(COC(c3ccccc3)(c3ccccc3)c3ccccc3)O2)c(=O)n1)c1ccccc1` (configuration not stated), for which the growth inhibition under setting [1] is 83% (active), the growth inhibition under setting [2] was 96% (active) and the growth inhibition (at 50.0 µM) was 92.8% (active).

On to `COC(=O)C1(N2CCOCC2)CCC([C@@H](c2ccccc2)C(C)[N+](=O)[O-])C1` (some centres not stated), for which the growth inhibition is -1% (inactive) under setting [1], -2% (inactive) under setting [2] and 8.15% (inactive) (at 50.0 µM).

Consider `O=C(Nn1c(-c2ccccc2)nc2ccccc2c1=O)c1ccc(Cl)cc1`, for which the growth inhibition is -20% (inactive) under setting [1], 16% (inactive) under setting [2] and 49.5% (inactive) (at 50.0 µM).

As to `O=C1C(C(O)(C(F)(F)F)C(F)(F)F)CCC1C(O)(C(F)(F)F)C(F)(F)F` (configuration not stated), the growth inhibition reads like this: under setting [1], 83% (active); under setting [2], 46% (inactive); (at 50.0 µM) 14.2% (inactive).

With `c1cc2ccc3cc4ncccc4c4ccc(c1)c2c34`, the growth inhibition is, setting by setting: under setting [1], 15% (inactive); under setting [2], 90% (active); (at 50.0 µM) 92.3% (active).

Consider `CN(C)N1C(=O)SCC(c2ccccc2)(c2ccccc2)C1=O`, for which the growth inhibition is -26% (inactive) under setting [1], 3% (inactive) under setting [2] and 6.9% (inactive) (at 50.0 µM).

As to `Cc1ccc2nc(N/N=C/c3ccc(C)s3)cc(C)c2c1`, the growth inhibition was 17% (inactive) under setting [1], -18% (inactive) under setting [2] and 90.8% (active) (at 50.0 µM).

For `O=CC(=C(I)I)c1ccccc1`, the growth inhibition under setting [1] was 2% (inactive), the growth inhibition under setting [2] was 100% (active) and the growth inhibition (at 50.0 µM) was 91.5% (active).
